Measured values: PubChem BioAssay (Tox21)
Inconclusive results are not listed. Values without a mark were called inactive. The source made the active and inactive calls. Calls come from the whole dose curve; as a rule, active = well fitted cell-killing curve with a large enough effect in the repeat runs; inconclusive = weak or mixed curves, or effect the other way; inactive = flat fitted curve, though single readings scatter.

test: cAMP Responsive Elements (CRE) small molecule antagonists, cell-based qHTS assay: qHTS cell viability counter screen (AID 2060913); details: CRE-bla HEK293T viability, CellTiter-Glo luminescence, 5 h; series mostly up to 92.4 µM; viability change, negative = cytotoxic: at the top concentration; note: nearly all actives have a fitted effect of over 40% in size
Method in brief: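 Cytotoxicity read in the same wells as the CRE-bla HEK293T antagonist assay: after 3 h compound with 0.25 uM NKH477 final and 2 h beta-lactamase substrate, CellTiter-Glo luminescence measured.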
% is set by controls: 0 for no effect and ±100 for the full control effect.

Going from CC(=O)Nc1ccc(C)cc1 to Cc1ccc(NC(=O)N(C)C)cc1NC(=O)N(C)C, the “viability change, negative = cytotoxic” value falls from -0.644% to -12%.

Going from CCCCCCOC(=O)CCC to CCCCC(CC)COC(=O)c1ccccc1 (stereo not given), the “viability change, negative = cytotoxic” value falls from 6% to -4.03%.

Compared with CCOC(=O)C(F)(F)F, CCC(C)C(=O)OC (stereo not given) is lower in “viability change, negative = cytotoxic” value: 1.45% for the first, -7.46% for the second.

Going from OCCCCC(O)CO (stereo not given) to OCCC(O)CO (stereo not given), the “viability change, negative = cytotoxic” value rises from 6.51% to 20.2%.

Compared with C=C(C)C(=O)OCCOP(=O)(O)OCCOC(=O)C(=C)C, CC(C)=CCCC(C)CCOC=O (stereo not given) is higher in “viability change, negative = cytotoxic” value: -5.55% for the first, 7% for the second.

Going from CC12CCC(CC1=O)C2(C)C (stereo not given) to CCCC(C)C=O (stereo not given), the “viability change, negative = cytotoxic” value falls from 10.7% to 9.43%.

First: CC(CO)(CO)C(=O)O
Second: CCC(=O)OCc1ccccc1
The “viability change, negative = cytotoxic” value of the first is lower: -0.433% for the first, 2.56% for the second.

First: NCCCCCCNCCCCCCN
Second: CC(CO)Oc1ccccc1 (stereo not given)
The “viability change, negative = cytotoxic” value of the first is lower: 6.21% for the first, 10.2% for the second.

For O=C1OC(=O)c2cc([N+](=O)[O-])ccc21, the “viability change, negative = cytotoxic” value was -5.36%.

Going from CCCCCCCCCCCCCCCCOP(=O)([O-])OCC[N+](C)(C)C to CCCCOCCOC(=O)c1cccnc1, the “viability change, negative = cytotoxic” value rises from -5.92% [at 42.5 µM] to 0.0686% [at 42.5 µM].

Going from c1ccc2c(c1)ccc1c3ccccc3ccc21 to CNCC[C@@H](Oc1ccccc1C)c1ccccc1, the “viability change, negative = cytotoxic” value falls from 7.2% [at 42.5 µM] to -0.434% [at 42.5 µM].

First: O=C1CC[C@@H](C(=O)O)N1
Second: C[C@]12CCC(=O)C=C1CC[C@H]1[C@@H]3CC[C@](O)(C(=O)CO)[C@@]3(C)C[C@H](O)[C@@]12F
The “viability change, negative = cytotoxic” value of the first is higher: -1.18% [at 42.5 µM] for the first, -3.92% [at 42.5 µM] for the second.

Compared with C[C@@H](C1=C(CCN(C)C)Cc2ccccc21)c1ccccn1, CC(=O)Oc1ccc2c(c1)CC[C@@H]1[C@@H]2CC[C@]2(C)[C@@H](O)CC[C@@H]12 is lower in “viability change, negative = cytotoxic” value: 5.53% [at 42.5 µM] for the first, -0.458% [at 42.5 µM] for the second.

First: C[C@H]1C[C@H]2[C@@H]3CCC4=CC(=O)C=C[C@]4(C)[C@H]3C(=O)C[C@]2(C)[C@@]1(O)C(=O)CO
Second: CC(=O)N[C@@H](CCC(=O)O)C(=O)O
The “viability change, negative = cytotoxic” value of the first is lower: -2.3% [at 42.5 µM] for the first, 0.528% [at 42.5 µM] for the second.

For CC(=O)OCC(CCn1cnc2cnc(N)nc21)COC(C)=O, the “viability change, negative = cytotoxic” value was 1.39% [at 42.5 µM].

With IC(I)I the Potency was “inactive”.
In the case of CCc1cc(C(C)(C)C)c(O)c(C(C)(C)C)c1, the Potency is reported as “inactive”.
For C#C[C@]1(O)CC[C@H]2[C@@H]3CCc4cc(OC)ccc4[C@H]3CC[C@@]21C, the Potency was “inactive”.
With COc1ccc(Nc2ccccc2)c(C)c1 the Potency was “inactive”.
For CC1COC(=O)O1 (stereo not given), the Potency was “inactive”.
With Cn1cnc2c1c(=O)[nH]c(=O)n2C the Potency was “inactive”.
For Cc1ccccc1Cl, the Potency was “inactive”.
In the case of CCCN(CCC)C(=O)SCC, the Potency is reported as “inactive”.
For O=C(c1ccccc1)c1ccc(O)cc1O, the Potency was “inactive”.
In the case of CC(=O)OCCOCCOCCOC(C)=O, the Potency is reported as “inactive”.

In the case of CN(C)c1ccc(/C=C/c2ccc([N+](=O)[O-])cc2)cc1, the viability change, negative = cytotoxic is reported as 10.9% [at 8.39 µM].

Work on O=C=NCc1cccc(CN=C=O)c1 yielded a viability change, negative = cytotoxic of 5.35% [at 18.9 µM].

test: cAMP Responsive Elements (CRE) small molecule agonists, cell-based qHTS assay: qHTS cell viability counter screen (AID 2060914); details: CRE-bla HEK293T viability, CellTiter-Glo luminescence, 5 h; series mostly up to 92.4 µM; activity change, negative = cytotoxicity: at the top concentration;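 note: viability read after 3 h of compound exposure; nearly all actives have a fitted effect of over 50% in size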
Method in brief: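 CRE-bla HEK293T cells in 10% dialyzed FBS medium were exposed to compounds for 3 h at 37C after 18 h plating. CellTiter-Glo was then added in the same wells, and luminescence was read after 30 min at room temperature.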

Compared with CC(=O)Nc1ccc(C)cc1, Cc1ccc(NC(=O)N(C)C)cc1NC(=O)N(C)C is higher in “activity change, negative = cytotoxicity” value: -0.227% for the first, 0.854% for the second.

Going from CCCCCCOC(=O)CCC to CCCCC(CC)COC(=O)c1ccccc1 (stereo not given), the “activity change, negative = cytotoxicity” value falls from -0.0339% to -4.48%.

Compared with IC(I)I, OCCC(O)CO (stereo not given) is higher in “activity change, negative = cytotoxicity” value: -1.81% for the first, 0.579% for the second.

First: CCOC(=O)C(F)(F)F
Second: CCC(C)C(=O)OC (stereo not given)
The “activity change, negative = cytotoxicity” value of the first is lower: -9.01% for the first, 0.245% for the second.

Going from OCCCCC(O)CO (stereo not given) to CC(CO)(CO)C(=O)O, the “activity change, negative = cytotoxicity” value falls from 0.824% to -12.3%.

Going from C=C(C)C(=O)OCCOP(=O)(O)OCCOC(=O)C(=C)C to CC(C)=CCCC(C)CCOC=O (stereo not given), the “activity change, negative = cytotoxicity” value falls from 0.733% to -1.26%.

Compared with CC12CCC(CC1=O)C2(C)C (stereo not given), CCCC(C)C=O (stereo not given) is higher in “activity change, negative = cytotoxicity” value: -18.2% for the first, 0.0516% for the second.

Compared with NCCCCCCNCCCCCCN, CCC(=O)OCc1ccccc1 is lower in “activity change, negative = cytotoxicity” value: -1.53% for the first, -5.54% for the second.

Going from CC(CO)Oc1ccccc1 (stereo not given) to O=C1OC(=O)c2cc([N+](=O)[O-])ccc21, the “activity change, negative = cytotoxicity” value rises from -27.5% to 12.7%.

Going from CCCCCCCCCCCCCCCCOP(=O)([O-])OCC[N+](C)(C)C to CCCCOCCOC(=O)c1cccnc1, the “activity change, negative = cytotoxicity” value rises from -14% [at 42.5 µM] to -6.87% [at 42.5 µM].

First: c1ccc2c(c1)ccc1c3ccccc3ccc21
Second: CNCC[C@@H](Oc1ccccc1C)c1ccccc1
The “activity change, negative = cytotoxicity” value of the first is lower: -13.5% [at 42.5 µM] for the first, -1.76% [at 42.5 µM] for the second.

Compared with O=C1CC[C@@H](C(=O)O)N1, C[C@]12CCC(=O)C=C1CC[C@H]1[C@@H]3CC[C@](O)(C(=O)CO)[C@@]3(C)C[C@H](O)[C@@]12F is lower in “activity change, negative = cytotoxicity” value: 20.6% [at 42.5 µM] for the first, -25.2% [at 42.5 µM] for the second.

Going from C[C@@H](C1=C(CCN(C)C)Cc2ccccc21)c1ccccn1 to CC(=O)Oc1ccc2c(c1)CC[C@@H]1[C@@H]2CC[C@]2(C)[C@@H](O)CC[C@@H]12, the “activity change, negative = cytotoxicity” value rises from 10.3% [at 42.5 µM] to 24.2% [at 42.5 µM].

Compared with C[C@H]1C[C@H]2[C@@H]3CCC4=CC(=O)C=C[C@]4(C)[C@H]3C(=O)C[C@]2(C)[C@@]1(O)C(=O)CO, CC(=O)N[C@@H](CCC(=O)O)C(=O)O is higher in “activity change, negative = cytotoxicity” value: 1.9% [at 42.5 µM] for the first, 7.21% [at 42.5 µM] for the second.

For CC(=O)OCC(CCn1cnc2cnc(N)nc21)COC(C)=O, the “activity change, negative = cytotoxicity” value was 0.393% [at 42.5 µM].

For CCc1cc(C(C)(C)C)c(O)c(C(C)(C)C)c1, the Potency was “inactive”.
For C#C[C@]1(O)CC[C@H]2[C@@H]3CCc4cc(OC)ccc4[C@H]3CC[C@@]21C, the Potency was “inactive”.
With COc1ccc(Nc2ccccc2)c(C)c1 the Potency was “inactive”.
With CC1COC(=O)O1 (stereo not given) the Potency was “inactive”.
For Cn1cnc2c1c(=O)[nH]c(=O)n2C, the Potency was “inactive”.
For Cc1ccccc1Cl, the Potency was “inactive”.
With CCCN(CCC)C(=O)SCC the Potency was “inactive”.
For O=C(c1ccccc1)c1ccc(O)cc1O, the Potency was “inactive”.
For CC(=O)OCCOCCOCCOC(C)=O, the Potency was “inactive”.

For CN(C)c1ccc(/C=C/c2ccc([N+](=O)[O-])cc2)cc1, the activity change, negative = cytotoxicity was 5.22% [at 8.39 µM].

O=C=NCc1cccc(CN=C=O)c1 gave an activity change, negative = cytotoxicity of -0.289% [at 18.9 µM].
